In PubChem BioAssay AID651599 (National Center for Advancing Translational Sciences (NCATS), 2012):
Records with an inconclusive call do not appear. The source made the active and inactive calls. Calls come from the whole dose curve; as a rule, active = well fitted inhibition curve with a large enough effect; inconclusive = small, poorly fitted or top-dose-only effect; inactive = no such curve, though single readings can be large or run the other way.

Biological target: Tumor susceptibility gene 101 protein (Homo sapiens) (UniProt Q99816)
Test: qHTS Assay for Iinhibitors of HIV-1 Budding by Blocking the Interaction of PTAP/TSG101: Hit Validation in TR assay
Settings: Tsg101 binding domain + Texas Red-labeled PTAP peptide, fluorescence polarization, 20 min; series mostly up to 57.5 µM
Procedure, shortened: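 Texas Red-PTAP peptide (50 nM) binding to Tsg101 binding domain (10 uM), both final, in pH 7.5 HEPES buffer, read as polarization after 20 min at room temperature; compounds pinned before peptide addition.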

Sequence of Tumor susceptibility gene 101 protein (Homo sapiens) (Q99816 whole entry, looked up): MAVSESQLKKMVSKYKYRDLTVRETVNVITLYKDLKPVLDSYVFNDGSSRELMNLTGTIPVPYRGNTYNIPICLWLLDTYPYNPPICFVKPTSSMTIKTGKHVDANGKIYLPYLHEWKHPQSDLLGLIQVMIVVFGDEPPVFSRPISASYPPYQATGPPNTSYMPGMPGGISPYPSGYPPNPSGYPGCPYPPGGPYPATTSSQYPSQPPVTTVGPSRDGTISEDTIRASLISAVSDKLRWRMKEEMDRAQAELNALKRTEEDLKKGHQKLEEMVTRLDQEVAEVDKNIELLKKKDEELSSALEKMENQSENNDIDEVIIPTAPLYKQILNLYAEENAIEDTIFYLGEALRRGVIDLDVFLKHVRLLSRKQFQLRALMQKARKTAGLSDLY

Potency, inactive:
CCN(CC)c1ccc(/C=C(\C#N)C(=O)NCc2ccccc2)cc1
CCCN(CCC)S(=O)(=O)c1ccc(C(=O)OCCN2C(=O)c3cccc4c(N5CCOCC5)ccc(c34)C2=O)cc1
COc1ccc(OC)c(NC(=O)CCN2CC(C)CC(C)C2)c1 (stereo not drawn)
COc1ccc2c(C=Nc3c(C)n(C)n(-c4ccccc4)c3=O)c(O)n(Cc3ccco3)c(=O)c2c1
Cc1cc[n+](-c2[nH]c(=O)sc2/C=N/NC([S-])=Nc2ccccc2)cc1
Cc1ccc(N2C(=O)c3cccc4c(N5CCN(C)CC5)ccc(c34)C2=O)c2cccnc12
Cc1ccc(CSc2nnc3c(n2)OC2(Nc4ccccc4-3)C(=O)Nc3ccc(F)cc32)cc1 (stereo not drawn)
CCN1C(=O)c2cccc3c(N)ccc(c23)C1=O
Cn1c(=O)cc2c3c(c(N4CCCCC4)ccc31)C(=O)c1ccccc1-2
CCCCn1c(SCC(=O)c2cc(OC)ccc2OC)nc2cc(S(N)(=O)=O)ccc21
Oc1ccc2ccccc2c1N=Nc1nccs1
CSC1=NSC2=NC(=O)/C(=C/c3coc4ccc(O)cc4c3=O)C(=N)N12
CCCCNC(=O)C(C#N)c1nc2ccccc2nc1N1CCN(Cc2ccc3c(c2)OCO3)CC1 (stereo not drawn)
COc1ccc2c(C#N)c3ccccn3c2c1
Cc1cccc(N2C(=O)c3cccc4c(N)ccc(c34)C2=O)c1
Cn1c(/C(C#N)=C/c2ccc(-c3ccc(S(N)(=O)=O)cc3)o2)nc2ccccc21
Nc1c(C(=O)C2CC2)sc2nc(-c3ccccc3)cc(C(F)(F)F)c12
Nc1ccc2c(c1)C/C(=C/c1ccco1)C2=O
CC1=CC(=C(C#N)c2nc3ccccc3s2)C=C(C)N1c1ccc(F)cc1
S=C(Nc1ccc(N2CCOCC2)cc1)Nc1ccc2nc(-c3ccco3)c(-c3ccco3)nc2c1
CCNc1cccc2c1C(=O)N(C)C2=O
O=C(NCC1CCCO1)c1cccc2c1C(=O)c1ccc(N3CCC(Cc4ccccc4)CC3)cc1S2(=O)=O (stereo not drawn)
Cc1cc2nc3c(=O)n(Cc4ccccc4)c(=O)[nH]c3nc2cc1N
Cc1ccc(C2C=C(c3ccccc3)Nc3nc(NS(C)(=O)=O)nn32)cc1 (stereo not drawn)
Cn1cc(/C=C2\SC(=S)N(NC(=O)c3ccccc3)C2=O)c2ccccc21
CSc1ccc(C2C(C(=O)c3ccco3)=C(O)C(=O)N2c2nnc(SC)s2)cc1 (stereo not drawn)
COc1cccc(C(=O)c2sc3nc(-c4ccccc4)cc(C(F)(F)F)c3c2N)c1
COc1cccc2c1C(=O)c1c(O)c3c(c(O)c1C2=O)C[C@](O)(C(C)=O)C[C@H]3O[C@@H]1C[C@@H](N)[C@@H](O)[C@@H](C)O1
CCOC(=O)Cn1c(=O)c(-c2cc(Br)ccc2N)nc2ccccc21
O=C(NC1CC1)c1cccc2c1C(=O)c1ccc(N3CCC(Cc4ccccc4)CC3)cc1S2(=O)=O
Nc1nnnn1/N=C/c1cc(Cl)cc(Cl)c1O
COc1cc(-c2cc(-c3ccc(N)cc3)[nH]c(=O)c2C#N)cc(OC)c1OC
CCCCOC(=O)c1ccc(NC(=O)/C(C#N)=C/c2ccc(-c3ccccc3)o2)cc1
CCc1cc(C(=O)Nc2ccc(OC)nc2)sc1C
C=CCOc1ccc(C2OC34CCCCC3C(C#N)(C#N)C2(C#N)C(=N)O4)cc1 (stereo not drawn)
CC1CCN(c2ccc3c(c2)S(=O)(=O)c2cccc(C(=O)NCc4cccc(F)c4)c2C3=O)CC1
O=c1[nH]c(S)c(/C=C2\C=Nc3ccccc32)s1
O=C1/C(=C\c2ccc(-c3ccccc3Cl)o2)SC(=S)N1CC1CCCO1 (stereo not drawn)
